A350 fluor: qHTS Assay for Spectroscopic Profiling in A350 Spectral Region. Compound autofluorescence, 340/450 nm, Alexa 350 dye-equivalents; active compounds read high. max dye-equivalent concentration, M. hit rate 11% among 59,000. AID 590, 2007; in the data active = max dye-equivalent concentration above about 10 nM; inconclusive = mostly about 1.1 nM to 9.6 nM
CRE-bla Fsk: Cell signaling CRE-BLA (Fsk stim); hit rate 2.5% among 71,000; Potency, µM (series often up to 38.2 µM), without a hit: top-dose activity change, negative = inhibition, usual class: activators; CHO CRE-bla reporter (cAMP response element driving beta-lactamase), forskolin EC10, beta-lactamase ratio; active = well fitted activation curve with a large enough effect in the signal ratio, with a control signal flat, not every such curve was filed as active; inconclusive = small, poorly fitted or top-dose-only effect, or effect the other way, or a change in a side signal; the % refers to the signal ratio; note: potency is the fitted concentration of half-maximal effect; % of control where 0% means no effect
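Cells were plated overnight at 37 °C, exposed to compound titrations plus EC10 NKH 477 for 3 h, then given CCF4 dye for 2 h at room temperature. Blue/green (460/530 nm) ratio was converted to %Activity and AC50 values calculated.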
HADH2 inhib: qHTS Assay for Inhibitors of HADH2 (Hydroxyacyl-Coenzyme A Dehydrogenase, Type II); 3-hydroxyacyl-CoA dehydrogenase type-2 (Homo sapiens), Q99714; recombinant HADH2, NADH fluorescence, beta-hydroxybutyryl-CoA; Potency, µM (titrated, usually from 57.1 µM), for inactives: at the top dose activity change, negative = inhibition, usual class: inhibitors; hit rate 3.4% among 73,000; note: potency is the fitted concentration of half-maximal effect; % is set by controls: 0 for no effect and ±100 for the full control effect; nearly all actives have a fitted effect of over 60% in size
Target sequence (Q99714 whole entry, looked up, one chain of several): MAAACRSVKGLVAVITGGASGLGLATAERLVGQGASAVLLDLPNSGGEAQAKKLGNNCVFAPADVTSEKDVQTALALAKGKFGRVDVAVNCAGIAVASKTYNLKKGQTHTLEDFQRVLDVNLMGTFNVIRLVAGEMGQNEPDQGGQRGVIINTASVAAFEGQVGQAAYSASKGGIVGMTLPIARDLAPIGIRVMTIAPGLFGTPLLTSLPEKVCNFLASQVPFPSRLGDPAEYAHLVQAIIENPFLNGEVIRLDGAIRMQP
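E. coli-expressed His-tagged HADH2 tested at 20 nM in alkaline Tris buffer (pH 9.0); oxidation of 90 uM beta-hydroxybutyryl-CoA with 1 mM NAD+ tracked fluorimetrically for 4 min.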
HSD17B inh: qHTS Assay for Inhibitors of HSD17B4, hydroxysteroid (17-beta) dehydrogenase 4; recombinant HSD17B10, NADH fluorescence kinetic; Potency, µM (titrated, usually from 57.1 µM), without a hit: at the highest dose activity change, negative = inhibition, hits mostly inhibitors; hit rate 7.6% among 75,000; AID 893, 2007;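 note: the protocol describes HADH2 (HSD17B10) and not the HSD17B4 of the title; potency is the fitted concentration of half-maximal effect; % is set by controls: 0 for no effect and ±100 for the full control effect; nearly all actives have a fitted effect of over 70% in size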
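20 nM HADH2, pH 9.0 Tris/Tween; cpd preinc 15 min RT; start w/ 1 mM NAD+ + 90 uM b-hydroxybutyryl-CoA; kinetic fluor ex360/em450 q30s x 4 min; delta last-first.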
AID923: qHTS Assay for Allosteric/Competitive Inhibitors of Caspase-1: Spectroscopic Profiling in AFC Spectral Region; compound fluorescence, AFC spectral region (405/520 nm); Potency, µM (titrated, usually from 57.5 µM), for the others: at the highest dose fluorescence increase, usual class: activators; hit rate 1.1% among 75,000; note: potency is the fitted concentration of half-maximal effect; 0% is about no effect
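Compound autofluorescence profiled at 405 nm ex/520 nm em during kinetic caspase 1 run (50 nM enzyme, 5 uM Ac-WEHD-AFC, HEPES pH 7.5, 10 mM DTT). Titration up to 57 uM; baseline from regression intercept, normalized to AFC standard curve.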
4MU fluor: qHTS Assay for Spectroscopic Profiling in 4-MU Spectral Region; compound autofluorescence, 340/450 nm, 4-MU equivalents; active compounds read high; max dye-equivalent concentration, M; hit rate 11% among 59,000; AID 589, 2007; in the data active = max dye-equivalent concentration above about 10 nM; inconclusive = mostly about 1.1 nM to 9.6 nM
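Compounds in 100 mM Tris, pH 8.0, incubated 15 min at room temperature, then fluorescence read at 340 nm excitation/450 nm emission. Signal converted to 4-MU dye-equivalent concentration using an on-plate six-point 4-MU standard curve.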
* = called active by the depositor; [ ] = another dose, or the depositor's remark. Sampled rows, rich in hits. Any-hit rate of the full collection: about 14%. Unless noted, calls come from the whole dose curve; as a rule, active = well fitted curve in the direction sought with a large enough effect; inconclusive = small, poorly fitted or top-dose-only effect, or another doubt; inactive = no such curve, though single readings can be large; an effect the other way counts as inactive or inconclusive.

`Cc1ncc2c(c1O)COP(=O)(O)OC2` gave CRE-bla Fsk -10%, HADH2 inhib -2%, HSD17B inh -3% and AID923 -2%.
For CN(C)C(=O)c1ccc(-c2nc(NCc3cccnc3)c3ccccc3n2)cc1 the results were A350 fluor inactive, CRE-bla Fsk 1.6µM*, HADH2 inhib inconclusive, HSD17B inh -22%, AID923 -1% and 4MU fluor inactive.
For CN(C)c1ccc(C(=S)N2CCN(c3ccccc3)CC2)cc1 the results were A350 fluor inactive, CRE-bla Fsk 9%, HADH2 inhib 8%, HSD17B inh -8%, AID923 -1% and 4MU fluor inactive.
CC(C)C1=C2OC(N)=C(C#N)C(C#N)=C2C(C)CC1 (configuration not stated) was read as A350 fluor 4.5e-07M* and 4MU fluor 4e-07M*.
For COc1cc(C(c2sc3nc(C)nn3c2O)N2CCOCC2)cc(OC)c1OC (configuration not stated) the results were CRE-bla Fsk 8%, HADH2 inhib 8%, HSD17B inh 10% and AID923 -2%.
Screening Nc1ncnc2c1ncn2[C@@H]1O[C@@H](COP(=O)(O)OP(=O)(O)OP(=O)(O)OP(=O)(O)OC[C@@H]2O[C@@H](n3cnc4c(N)ncnc43)[C@@H](O)[C@H]2O)[C@H](O)[C@@H]1O returned A350 fluor 1.2e-08M*, CRE-bla Fsk 2%, HADH2 inhib 7%, HSD17B inh 3%, AID923 -4% and 4MU fluor 1.4e-08M*.
For S=c1nc(-c2ccccc2)n(CCN2CCOCC2)c2c1CCCC2 the results were A350 fluor inactive, CRE-bla Fsk 19%, HADH2 inhib inconclusive, HSD17B inh -3%, AID923 0% and 4MU fluor inactive.
CC(=O)O[C@]1(C(C)=O)CC[C@@H]2[C@@H]3C=C(Cl)C4=CC(=O)[C@H]5C[C@@H]5[C@]4(C)[C@H]3CC[C@]21C was read as A350 fluor inconclusive, CRE-bla Fsk -1%[17.1 µM], HADH2 inhib 1%[25.6 µM], HSD17B inh -5%[25.6 µM], AID923 1%[25.7 µM] and 4MU fluor inconclusive.
`COC(=O)CC1[C@@]2(C)C[C@@]34OC5(C)OC6(CC[C@@]7(C)C(c8ccoc8)OC(=O)C(C(C)=O)C7[C@]6(O5)C(O)[C@@]3(O)C2O)[C@]14C` (some centres not stated) gave HSD17B inh 8% and AID923 0%.
COC(=O)C1C(=O)N2CCCSC2=C(C#N)C1c1cccs1 (configuration not stated) was read as A350 fluor inconclusive, CRE-bla Fsk -4%, HADH2 inhib 0%, HSD17B inh 1%, AID923 -2% and 4MU fluor inactive.
Nc1cc(C(=O)OCC(=O)N2CCCC2)ccc1Cl was read as A350 fluor 1.1e-08M*, CRE-bla Fsk 5%, HADH2 inhib -1%, HSD17B inh inconclusive, AID923 0% and 4MU fluor inconclusive.
`O=C(O)c1cc(=O)[nH]c(=O)[nH]1` gave CRE-bla Fsk 4%, HADH2 inhib -9%, HSD17B inh 1% and AID923 2%.
Screening COc1ccc(CNC(=O)c2cnc3scc(C)n3c2=O)cc1 returned CRE-bla Fsk inconclusive, HADH2 inhib inconclusive, HSD17B inh 25µM* and AID923 3%.

Bioassay records as filed in PubChem.
